# Screening data deposited in PubChem by several laboratories.
# Most compounds without a hit are left out; they make up all but 1% or so of the library.
# C-LANA FP: inhibitors of KSHV C-LANA binding to DNA, primary screen, biochemical, fluorescence polarization, FAM-LBS DNA, MBP-C-LANA, single point; 340,000 compounds, 0.078% hits; AID 504423, 2011; inhibition, % at 9 µM; Kaposi's sarcoma herpesvirus LANA C-terminal domain (residues 932-1162) DNA binding;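 active = highest replicate inhibition at or above 60% at 9 µM, even if other replicates fall short; inactive = all replicates below 60% inhibition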;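 note: 0% = neutral control wells and 100% = 4 µM acridine orange control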
# Cardiac RTF inh: cardiac RTF calcium sensitivity inhibitors, primary screen, biochemical, IANBD-TnC fluorescence, EC70 calcium; Troponin I, cardiac muscle (Homo sapiens) + Troponin T, cardiac muscle (Homo sapiens) + …; IANBD-labeled cardiac RTF, Ca2+ fluorescence; inhibition, % at 7.15 µM; 340,000 compounds, 0.12% hits;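 active = inhibition above the mean inhibition of all tested compounds plus 3 SD, cut at about 17% in these data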;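 note: assay run at fixed EC70 calcium of 1.6 mM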
# LANA-H2A inh: blockers of LANA interaction with H2A/H2B – biochemical, FP readout, HTS, primary screen; Protein LANA1 (Human herpesvirus 8 type P (isolate GK18)), Q9QR71; cell-free LANA-H2A/H2B peptide, fluorescence polarization; inhibition, % (no concentration beside the values); 320,000 compounds, 0.6% hits; AID 2629, 2010; in the data active = inhibition mostly above about 10%, no sharp cut-off; inactive = mostly below about 6.7%
# cardiac RTF act: cardiac RTF calcium sensitivity activators, primary screen, biochemical, IANBD-TnC fluorescence, EC20 calcium; Troponin I, cardiac muscle (Homo sapiens) + Troponin T, cardiac muscle (Homo sapiens) + …; IANBD-labeled TnC RTF fluorescence at EC20 calcium; 0% EC20 calcium, 100% full calcium; activation, % at 7.2 µM; 340,000 compounds, 0.24% hits;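 active = activation above the mean over all tested compounds plus 3 SD, cut at about 30% in these data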;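 note: rise in fluorescence read as greater calcium sensitivity of cardiac thin filaments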
# Keap1-Nrf2 PPI: Keap1-Nrf2 protein-protein interaction inhibitors, primary screen, biochemical, fluorescence polarization, single point; Kelch-like ECH-associated protein 1 (Homo sapiens), Q14145; Keap1 Kelch-Nrf2 peptide fluorescence polarization, 1536-well; inhibition, % at 9.4 µM; 340,000 compounds, 0.15% hits; in the data active = inhibition above about 12%; inconclusive = no clear call, values can overlap the other calls; inactive = below about 7.3%;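 note: human Keap1 Kelch domain with fluorescein labeled Nrf2 9mer peptide probe; 0% = neutral control wells and 100% = peptide positive control; higher means more block of Keap1 binding to Nrf2 peptide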
# Target sequence (Q14145 whole entry, looked up, the tested form may be a part): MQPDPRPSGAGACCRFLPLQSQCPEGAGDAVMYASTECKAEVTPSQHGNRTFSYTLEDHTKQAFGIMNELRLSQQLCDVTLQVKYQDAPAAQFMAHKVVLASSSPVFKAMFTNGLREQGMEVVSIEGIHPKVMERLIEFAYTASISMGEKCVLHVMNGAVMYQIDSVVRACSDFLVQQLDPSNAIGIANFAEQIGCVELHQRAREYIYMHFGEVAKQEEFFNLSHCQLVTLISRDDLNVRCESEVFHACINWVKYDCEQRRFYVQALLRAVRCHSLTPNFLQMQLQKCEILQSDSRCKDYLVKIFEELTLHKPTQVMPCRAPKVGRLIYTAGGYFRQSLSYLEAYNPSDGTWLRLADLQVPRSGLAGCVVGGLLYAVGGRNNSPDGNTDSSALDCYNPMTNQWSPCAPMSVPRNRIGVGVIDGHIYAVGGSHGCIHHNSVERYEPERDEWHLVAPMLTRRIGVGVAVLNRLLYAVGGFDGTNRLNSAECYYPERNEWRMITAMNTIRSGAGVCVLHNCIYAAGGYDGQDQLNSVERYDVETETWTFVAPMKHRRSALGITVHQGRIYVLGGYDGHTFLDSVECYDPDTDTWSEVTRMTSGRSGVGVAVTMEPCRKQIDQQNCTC
# Numbers without * were called inactive; ? = inconclusive; nt = no result shown; + = active, no number; ! = a repeat was not active.
SMILES,C-LANA FP,Cardiac RTF inh,LANA-H2A inh,cardiac RTF act,Keap1-Nrf2 PPI
O=C(O)C(C/C(=N/O)c1ccc(Br)cc1)P(=O)(c1ccccc1)c1ccccc1 (stereo not given),-1,2,15*,-4,-4
CCCN1C(=O)/C(=C/c2c(N3CCNC(=O)C3CC(=O)OCC)nc3c(C)cccn3c2=O)SC1=S (stereo not given),-10,-302,-19,130*,-132
CC(OC(=O)c1cc(S(=O)(=O)N2CCOCC2)ccc1F)C(=O)NC1CCCC1 (stereo not given),0,-9,25*,3,0
COc1ccc(Cl)cc1NC(=O)NC1CCCCC1,0,-2,21*,9,-4
CCOc1ccc(-n2c(=O)c3sccc3n(CC(=O)NC3CCCCC3)c2=O)cc1,-2,3,29*,-11,1
O=C(/C=C/c1ccc(Br)o1)Nc1nccs1,3,-7,19*,12,-4
CCOc1ccc(C=NNc2ccc(S(=O)(=O)Nc3ccccc3C(=O)O)cc2[N+](=O)[O-])cc1,1,0,-1,-17,1
CCCOc1cc(N(CC)CC)ccc1/C=C(/C#N)c1nc2ccc(C)cc2[nH]1,0,-189,0,61*,-6
COc1ccc(N=Cc2cc3c(cc2O)OC(N)=C(C#N)C3c2ccccc2)cc1 (stereo not given),4,-44,-3,71*,-2
CC1(C)Cc2c(C#N)c(SCCC#N)nc(N3CCOCC3)c2CS1,22,6,0,-2,-6
COc1ccc(N=C2S/C(=C\c3ccc(N4CCOCC4)o3)C(=O)N2CCc2c[nH]c3ccccc23)cc1,1,-28,-3,32*,-5
Cc1ccc(C)c(S(=O)(=O)Nc2ccc(C(=O)NCC(c3ccco3)N(C)C)cc2)c1 (stereo not given),0,0,4,4,-2
CCOc1ccc(S(=O)(=O)N2CCOCC2)cc1NC(=O)CSCC(=O)Nc1ccc(OC)cc1,1,-6,nt,-1,-3
CCOc1ccc(C(=O)N/N=C/c2ccc(-c3ccc(S(=O)(=O)Nc4ncccn4)cc3)o2)cc1,1,0,-2,0,6
CC(C)(C)[C@]1(O)CCN2C[C@H]3c4ccccc4CCc4cccc(c43)[C@@H]2C1,-4,2,24*,1,-1
CCN(CC)c1ccc(C2=NNC(=O)CC2C)cc1[N+](=O)[O-] (stereo not given),0,-2,20*,-2,1
Cc1cc(=O)oc2cc(OCC(=O)N/N=C/c3cc([N+](=O)[O-])ccc3O)ccc12,0,-16,+,-6,-3
Cc1ccc(C(=O)NCC(=O)N2CCN(c3ncccn3)CC2)s1,-2,-6,18*,0,4
CCOc1ccccc1C(=O)NCC(=O)OCC(=O)c1c(N)n(C)c(=O)n(C)c1=O,-1,-8,-5,0,0
O=[N+]([O-])c1ccc(Oc2ncccn2)cc1,nt,nt,0,nt,nt
CCN(C(=O)Nc1ccccc1)c1ccccc1,-1,-2,17*,11,-2
C[C@H](CO)N1C[C@H](C)[C@@H](CN(C)S(=O)(=O)c2ccccc2)Oc2ccc(NC(=O)CCC(F)(F)F)cc2C1=O,-1,-5,28*,2,0
CCOC(=O)c1c(C)n(C)c2ccc(O)c(CN3CCN(C)CC3)c12,-1,4,-2,11,4
O=C(CNC(=O)c1ccc(Br)o1)Nc1cccc(S(=O)(=O)N2CCOCC2)c1,0,-8,-1,-3,-2
COc1ccc(/C=C2\Oc3cc(OC(=O)N4CCOCC4)ccc3C2=O)c(OC)c1,3,-51,1,37*,1
SMILES,C-LANA FP,Cardiac RTF inh,LANA-H2A inh,cardiac RTF act,Keap1-Nrf2 PPI
COc1cc(/C=C2\NC(=S)N(C)C2=O)ccc1O,-4,-7,-7,7,-7
CN(C(=O)CSc1nc2ccccc2c(=O)n1C)C1CCS(=O)(=O)C1 (stereo not given),1,-6,20*,-2,0
COc1ccc(-c2cc(C(=O)N3CCN(c4ccccc4OC)CC3)no2)cc1,0,-2,20*,-4,0
CC(C)c1cc(=O)oc2c3c4c(cc12)CCCN4CCC3,8,-18,-4,7,-1
CC(NC(=O)COC(=O)/C=C/c1ccco1)c1ccccc1 (stereo not given),0,-6,4,1,1
COC(=O)Cn1c(C)nc(=O)c(-c2ccccc2)c1C,-1,-2,15*,-3,-5
COc1ccc(Cl)cc1NC(=O)c1cc(-c2ccc(C)cc2O)n[nH]1,1,-2,23*,6,-1
CC(C)N(C(=O)[C@H]1C[C@H](CC(=O)NCCc2ccccn2)C(=O)N2CCc3c([nH]c4cc(-c5ccco5)ccc34)[C@]12C)C(C)C,1,-1,nt,5,0
COC(=O)C1=C(C(=O)OC)[C@@H]2Nc3ccccc3[C@@]23C[C@@H](C(=O)OC)N(C(=O)c2ccco2)C3=N1,1,-11,-1,-3,0
O=C(/C=C/c1ccc([N+](=O)[O-])cc1)c1cccs1,-1,-20,-1,6,-4
O=C(NC1CC1)c1ccc(NS(=O)(=O)c2ccccc2)cc1,0,5,-2,-4,-4
CCCOc1c(Br)cc(C(=O)OCC(=O)NC(=O)c2cccn2C)cc1OC,2,1,+,-2,0
CCOC(=O)C1(CC2CC2)CCN(C(=O)c2cccnc2C)CC1,-1,-16,8,10,-4
O=[N+]([O-])c1ccccc1N/N=C/c1c[nH]c2ccccc12,1,11,-7,-13,-2
Cc1n[nH]c(C)c1NC(=O)CN1CCN(S(=O)(=O)c2ccc(C(F)(F)F)cc2)CC1,4,-1,nt,-3,1
CC(C)(C)OC(=O)C[C@@H]1C/C=C\C[C@H](CC(=O)N[C@H](CO)Cc2ccccc2)C(=O)N[C@H](Cc2ccccc2)COC1=O,0,2,-2,-2,4
CCOC(=O)C1C(=O)C=C(c2ccc([N+](=O)[O-])cc2)CC1c1ccccc1 (stereo not given),0,3,-1,0,-2
CC(C)NC(=O)/C(C#N)=C/c1ccc(N(C)C)o1,-34,-75,-47,73*,-86
Nn1c(SCC(=O)Nc2ccc3c(c2)OCCO3)nncc1=O,-1,-5,13*,-4,-1
COc1ccc2nc(SCC(=O)NCC(F)(F)F)[nH]c2c1,4,-4,-3,0,4
Cc1ccc(/C=C/C(=O)N(Cc2cccs2)C2CCS(=O)(=O)C2)cc1 (stereo not given),nt,nt,1,nt,nt
CC(=O)O[C@]1(C(C)=O)CC[C@H]2[C@@H]3C=C(Cl)C4=CC(=O)[C@@H]5C[C@@H]5[C@]4(C)[C@H]3CC[C@@]21C,2,0,15*!,12,-5
Cc1ccc(C2C(C#N)=C(N)SC(N)=C2C#N)cc1,-5,-68,nt,41*,-66
C[C@]12c3[nH]c4ccccc4c3CCN1C(=O)C(CC(=O)NCc1cccc(C(F)(F)F)c1)C[C@@H]2C(=O)N1CCOCC1 (stereo not given in full),1,-1,+,1,2
